# Assay results as given in PubChem BioAssay (NCATS).
# Results filed as inconclusive are left out. The source made the active and inactive calls. Calls follow the shape of the dose curve; as a rule, active = well fitted curve in the direction sought with a large enough effect; inconclusive = small, poorly fitted or top-dose-only effect, or another doubt; inactive = no such curve, though single readings can be large; an effect the other way counts as inactive or inconclusive.
# Columns and labels:
# [1] = qHTS Screen of the MIPE 4.0 Collection Against Ewings Sarcoma (TC71) (AID 1259253); also: nearly all actives have a fitted effect of over 40% in size; also: potency is read from the fitted curve at half-maximal effect
# Procedure, shortened: (§1)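 CellTiter-Glo luminescence after 48 h compound exposure (titration) gave viability; percent activity used DMSO-treated cells as no inhibition and medium-only wells as full inhibition. Cells grown in RPMI/5% FBS, dosed 4 h post-seeding.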
# [2] = qHTS Screen of the MIPE 4.0 Collection Against Ewings Sarcoma (EW8) (AID 1259255); also: nearly all actives have a fitted effect of over 35% in size; also: potency is read from the fitted curve at half-maximal effect
# Procedure, shortened: as §1
# [3] = qHTS Screen of the MIPE 4.0 Collection Against Ewings Sarcoma (TC32) (AID 1259256); also: nearly all actives have a fitted effect of over 45% in size; also: potency is read from the fitted curve at half-maximal effect
# Procedure, shortened: as §1
# [4] = Identifying Small Molecule Inhibitors of Pancreatic Cancer Stem Cells (SN12C, Adherent) (AID 1259358);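 also: cell survival measured after 48 h of compound exposure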; also: potency is read from the fitted curve at half-maximal effect
# Procedure, shortened: (§2)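 Cytotoxicity read by CellTiter-Glo luminescence after 48 h compound exposure at 37C; percent activity scaled between DMSO-treated cells and cell-free wells. Spheroid formats used cells pre-formed 14 days in stem cell media on hydrogel.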
# [5] = Identifying Small Molecule Inhibitors of Pancreatic Cancer Stem Cells (SN12C, Spheroid) (AID 1259360); details: Potency: SN12C spheroid viability; also: potency is read from the fitted curve at half-maximal effect
# Procedure, shortened: (§3)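 Spheroids grown 14 days in stem cell media on hydrogel-coated nonadherent plates; 2D lines seeded directly. Compounds added after 4 h attachment, 48 h at 37C, 5% CO2; CellTiter-Glo luminescence normalized to DMSO (no inhibition) and no-cell wells (full inhibition).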
# [6] = Identifying Small Molecule Inhibitors of Pancreatic Cancer Stem Cells (A278, Adherent) (AID 1259361); also: nearly all actives have a fitted effect of over 35% in size
# Procedure, shortened: as §2
# [7] = qHTS assay to identify small molecule inhibitors of chordoma cells - UCH-1 (AID 1259355); also: nearly all actives have a fitted effect of over 55% in size
# Procedure, shortened: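 800 cells/well, overnight attach; compounds pinned at 15 concs, then auranofin/camptothecin/doxorubicin/rubitecan/topotecan combo added; 48hr 37 C, 5% CO2; CellTiter-Glo, 30min RT, luminescence.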
# [8] = Identifying Small Molecule Inhibitors of Pancreatic Cancer Stem Cells (A2780, Spheroid) (AID 1259357); details: Potency: A2780 spheroid viability;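 also: compound exposure lasted 48 h before the ATP luminescence read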; also: potency is read from the fitted curve at half-maximal effect
# Procedure, shortened: as §3
structure (smiles),measurement,setting,value
CC(=O)OCC(=O)[C@@]1(O)CC[C@H]2[C@@H]3CCC4=CC(=O)C=C[C@]4(C)[C@@H]3[C@@H](O)C[C@@]21C,Potency,[1],9.35 µM (active)
same,Potency,[2],inactive
O=C(O)C1=CO[C@@H](O[C@@H]2O[C@H](CO)[C@H](O)[C@H](O)[C@H]2O)[C@@H]2C(CO)=CC[C@H]12,Potency,[1],16.6 µM (active)
same,Potency,[2],inactive
same,Potency,[3],inactive
CC[C@H](NC(=O)[C@H](C)NC)C(=O)N1C[C@@H](O)C[C@H]1Cc1c(-c2[nH]c3cc(F)ccc3c2C[C@H]2C[C@H](O)CN2C(=O)[C@H](CC)NC(=O)[C@H](C)NC)[nH]c2cc(F)ccc12,Potency,[1],inactive
same,Potency,[2],inactive
CN(CC=CC#CC(C)(C)C)Cc1cccc2ccccc12,Potency,[1],inactive
same,Potency,[2],inactive
NC(N)=Nc1nc(CSCCC(N)=NS(N)(=O)=O)cs1,Potency,[1],18.7 µM (active)
same,Potency,[2],inactive
Cc1cnc(Nc2cccc(CN3CCOCC3)c2)nc1Nc1cccc(S(=O)(=O)NC(C)(C)C)c1,Potency,[1],2.35 µM (active)
same,Potency,[2],2.64 µM (active)
C#CCN(C)CC1=Cc2ccccc2Oc2ccccc21,Potency,[1],inactive
same,Potency,[2],inactive
COc1ccc2nc3cc(Cl)ccc3c(Nc3cc(CN4CCCC4)c(O)c(CN4CCCC4)c3)c2n1,Potency,[1],14.8 µM (active)
same,Potency,[2],26.4 µM (active)
same,Potency,[3],16.6 µM (active)
CN(C)S(=O)(=O)c1ccc2c(c1)C(=Cc1cc3c([nH]1)CCCC3)C(=O)N2,Potency,[1],9.35 µM (active)
same,Potency,[2],8.33 µM (active)
same,Potency,[3],3.72 µM (active)
CN(C)CCOc1ccc(C(=C(CCCl)c2ccccc2)c2ccccc2)cc1,Potency,[1],3.72 µM (active)
same,Potency,[2],inactive
Cc1ccc2c(c1)C(=O)[C@]1(O)CCN(c3ccccc3)C1=N2,Potency,[1],18.7 µM (active)
same,Potency,[2],18.7 µM (active)
CCCCC(F)(F)[C@@]1(O)CC[C@H]2[C@H](CC(=O)[C@@H]2CCCCCCC(=O)O)O1,Potency,[1],2.96 µM (active)
same,Potency,[2],3.32 µM (active)
same,Potency,[3],2.96 µM (active)
CC(C)C[C@H](NC(=O)c1cc2ccccc2s1)C(=O)N1CCN(C(=O)[C@H](CO)NS(=O)(=O)c2ccc(Cl)cc2Cl)CC1,Potency,[1],23.5 µM (active)
same,Potency,[2],20.9 µM (active)
same,Potency,[3],23.5 µM (active)
C=CCc1cccc(C=NNC(=O)CN2CCN(Cc3ccccc3)CC2)c1O,Potency,[1],4.69 µM (active)
same,Potency,[2],10.5 µM (active)
same,Potency,[3],7.43 µM (active)
CC1(C)CC(=O)c2c(C(F)(F)F)nn(-c3ccc(C(N)=O)c(NC4CCC(O)CC4)c3)c2C1 (stereo unspecified),Potency,[1],0.0935 µM (active)
same,Potency,[2],0.148 µM (active)
same,Potency,[3],0.0833 µM (active)
C[C@]12CCC3=C4CCC(=O)C=C4CC[C@@H]3[C@H]1CC[C@@]2(O)CC#N,Potency,[1],inactive
same,Potency,[2],inactive
CN(C)CC[C@H](CSc1ccccc1)Nc1ccc(S(=O)(=O)NC(=O)c2ccc(N3CCN(Cc4ccccc4-c4ccc(Cl)cc4)CC3)cc2)cc1[N+](=O)[O-],Potency,[1],16.6 µM (active)
same,Potency,[2],16.6 µM (active)
same,Potency,[3],4.18 µM (active)
NC(=O)c1ccc(N(C(N)=O)c2c(F)cccc2F)nc1-c1ccc(F)cc1F,Potency,[1],inactive
same,Potency,[2],inactive
same,Potency,[3],inactive
same,Potency,[4],inactive
same,Potency,[5],inactive
same,IC50 (viability decrease),[6],inactive
CNC(=O)[C@H](Cc1ccccc1)NC(=O)[C@H](CC(C)C)[C@H](CSc1cccs1)C(=O)NO,Potency,[1],5.9 µM (active)
same,Potency,[2],inactive
same,Potency,[3],inactive
C[C@@H]1[C@H](O)[C@@H](C)C=CC=CC=CC=CC=CC=CC=C[C@H](O[C@@H]2O[C@H](C)[C@H](O)[C@H](N)[C@@H]2O)C[C@@H]2O[C@](O)(C[C@@H](O)C[C@@H](O)[C@H](O)CC[C@@H](O)C[C@@H](O)CC(=O)O[C@H]1C)C[C@H](O)[C@@H]2C(=O)O,Potency,[1],0.372 µM (active)
same,Potency,[2],1.18 µM (active)
same,Potency,[3],0.743 µM (active)
COc1c(C)c2c(c(O)c1CC=C(C)CCC(=O)OCCN1CCOCC1)C(=O)OC2,Potency,[1],1.48 µM (active)
same,Potency,[2],1.05 µM (active)
same,Potency,[3],1.32 µM (active)
same,outcome,[7],inactive
C[C@@H](O[C@H]1OCCN(Cc2n[nH]c(=O)[nH]2)[C@@H]1c1ccc(F)cc1)c1cc(C(F)(F)F)cc(C(F)(F)F)c1,Potency,[1],20.9 µM (active)
same,Potency,[2],26.4 µM (active)
same,Potency,[8],18.7 µM (active)
same,Potency,[4],18.7 µM (active)
same,Potency,[5],20.9 µM (active)
same,IC50 (viability decrease),[6],16.6 µM (active)
COc1cc([C@H]2Oc3cc([C@H]4Oc5cc(O)cc(O)c5C(=O)[C@H]4O)ccc3O[C@H]2CO)ccc1O,Potency,[1],14.8 µM (active)
same,Potency,[2],9.35 µM (active)
same,Potency,[3],16.6 µM (active)
CCC(=C(c1ccc(O)cc1)c1ccc(OCCNC)cc1)c1ccccc1,Potency,[1],20.9 µM (active)
same,Potency,[2],26.4 µM (active)
same,Potency,[3],23.5 µM (active)
CN1CCN(c2ncc(-c3cc(Cl)cc(Cl)c3Cl)c(N)n2)CC1,Potency,[1],16.6 µM (active)
same,Potency,[2],inactive
same,Potency,[3],inactive
CN[C@@H]1[C@@H](O)[C@@H](O[C@@H]2[C@@H](O)[C@H](O[C@H]3O[C@H](CN)[C@@H](O)[C@H](O)[C@@H]3O)[C@@H](N)C[C@@H]2NC(=O)[C@@H](O)CN)OC[C@]1(C)O,Potency,[1],inactive
same,Potency,[2],inactive
same,Potency,[3],inactive
NS(=O)(=O)c1cc(Cl)c(Cl)c(S(N)(=O)=O)c1,Potency,[1],inactive
same,Potency,[2],inactive
same,outcome,[7],inactive
N#Cc1c(N(CC(=O)O)CC(=O)O)sc(C(=O)O)c1CC(=O)O,Potency,[1],inactive
same,Potency,[2],inactive
same,outcome,[7],inactive
CNC(=O)c1cc(COc2nnc(Nc3ccc(Cl)cc3)c3ccoc23)ccn1,Potency,[1],inactive
same,Potency,[2],inactive
same,Potency,[8],inactive
same,Potency,[4],inactive
